This is an account of results in PubChem BioAssay (NCATS).

A short description of experiment [1]: P-glycoprotein substrates identified in KB-8-5-11 adenocarcinoma cell line, qHTS therapeutic library screen (AID 1346987). Further: nearly all actives have a fitted effect of over 65% in size. Further: potency means the concentration at half of the fitted maximal effect. The method, boiled down: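 KB-8-5-11: colchicine-selected sub-line of KB-3-1 over-expressing P-gp; assay medium lacked colchicine. 72 h drug exposure at 37 degree C, CellTiter-Glo.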
Experiment [2] has as its system Zika virus NS2B-NS3 protease (unlinked complex). The experiment is described as follows: Primary screen GU Rhodamine qHTS for Zika virus inhibitors: Unlinked NS2B-NS3 protease assay (AID 1347159). Further: nearly all actives have a fitted effect of over 60% in size. Further: potency means the concentration at half of the fitted maximal effect. On activity change, negative = inhibition: on the % scale 0 is the no-effect control and ±100 the full control effect. Put shortly: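 Compounds, tested up to 114 microM, were incubated for 15 minutes with 25 nM unlinked NS2B-NS3 protease at pH 8.0. Cleavage of 1.5 microM Rhodamine110 substrate was then followed by fluorescence for 15 minutes.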

Experiment [3] concerns the target Cytochrome P450 2D6 (Homo sapiens) (UniProt P10635). Nature of the experiment: Cytochrome P450 family 2 subfamily D member 6 (CYP2D6) small molecule antagonists: luciferase biochemical (cell-free) qHTS assay (AID 1645840; active means well fitted curve in the direction sought with a large enough effect in the repeat runs; an effect the other way counts as inactive or inconclusive; further: on the % scale 0 is the no-effect control and ±100 the full control effect; nearly all actives have a fitted effect of over 55% in size). Put shortly: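 P450-Glo luminescent screen: recombinant CYP2D6 enzyme–proluciferin substrate mix preincubated with compound 10 min at room temperature, then NADPH regeneration added for 1 h at room temperature. Detection reagent added for 20 min; luciferin light read as relative luminescence units.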
On the technique in general: Quantitative high-throughput screening tests each substance at several concentrations.

Experiment [4] has as its target Cytochrome P450 2C9 (Homo sapiens) (UniProt P11712). Nature of the experiment: Cytochrome P450 family 2 subfamily C member 9 (CYP2C9) small molecule antagonists: luciferase biochemical (cell-free) qHTS assay (AID 1645842; active means well fitted curve in the direction sought with a large enough effect in the repeat runs; an effect the other way counts as inactive or inconclusive; further: on the % scale 0 is the no-effect control and ±100 the full control effect; nearly all actives have a fitted effect of over 55% in size). The method, boiled down: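 Luminescence, after 20 min with luciferin detection reagent, reflected CYP2C9 turnover during a 1 h NADPH-driven reaction at 37C. Enzyme-substrate mix contained 0.4% bovine serum albumin and was preincubated with compound 10 min at room temperature.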

The target of experiment [5] is Guanidinoacetate N-methyltransferase (Homo sapiens) (UniProt Q14353). Nature of the experiment: Confirmatory Screen for Target Class Profiling of Small Molecule Inhibitors of Methyltransferases (AID 1745852). On activity change, negative = inhibition: on the % scale 0 is the no-effect control and ±100 the full control effect. Particulars: activity change, negative = inhibition: at 57.3 µM (top of the series) unless noted.
Experiment [6] concerns the target Nicotinamide N-methyltransferase (Homo sapiens) (UniProt P40261). The description is as above. Particulars: MTase-Glo luminescence, SAH detection, recombinant enzyme; measured here: NNMT max response; stronger effect = lower value.
Another experiment concerns KB-3-1. Nature of the experiment: Cytotoxic Profiling of Annotated Libraries Using Quantitative High-Throughput Screening (AID 1296008). Further: nearly all actives have a fitted effect of over 60% in size. Further: potency means the concentration at half of the fitted maximal effect. On max response: on the % scale 0 is the no-effect control and ±100 the full control effect. Particulars: Five cell lines viability, CellTiter-Glo ATP luminescence, 48-72 h; max response: stronger effect = lower value. The method, boiled down:
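Cells exposed to compounds for 48 or 72 hr at 37 degrees Celsius. Viability read as ATP-coupled luminescence with CellTiter-Glo after 10 min at room temperature.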
(Cellular ATP, detected with luciferase, serves as a proxy for viable cell number.)

Another experiment relates to CAOV3. The experiment is described as follows: Primary qHTS to identify gynecologic anti-cancer compounds using libraries of approved drugs and bioactive compounds (AID 1345084). Further: nearly all actives have a fitted effect of over 55% in size. Further: potency means the concentration at half of the fitted maximal effect. The following applies: Gynecologic cancer cell panel viability, ATPlite luminescence, 48 h; series mostly up to 57.5 µM. The method, boiled down:
(§1)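 Luminescence from the ATPlite ATP-monitoring reagent indicates viable cell number; lower signal means cytotoxicity. Cells received compound 16 h after seeding and were exposed for 48 h across five concentrations.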

The test system of another experiment is HeLa. Described as above. The following applies: Gynecologic cancer cell panel viability, ATPlite luminescence, 48 h; series mostly up to 57.5 µM. Put shortly: as §1
For the next experiment, the system named is JEG-3. Described as above. Particulars: Gynecologic cancer cell panel viability, ATPlite luminescence, 48 h; series mostly up to 57.5 µM. The method, boiled down:
as §1

The subject of the next experiment is SKOV3. The description is as above. Particulars: Gynecologic cancer cell panel viability, ATPlite luminescence, 48 h; series mostly up to 57.5 µM. Put shortly: as §1
The nature of experiment [7]: Primary qHTS for inhibitors of nuclear receptor binding SET domain protein 2 (NSD2) in an RCH-ACV wild type WT cells (2C) (AID 1645877). Further: nearly all actives have a fitted effect of over 70% in size. Further: potency means the concentration at half of the fitted maximal effect.
The nature of experiment [8]: Primary redox qHTS assay for identification of artifact compounds. (AID 1845223).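 Further: 0% = DMSO and 100% = reference compound.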 The method, boiled down:
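Amplex Red (25 uM) and HRP (250 mU/mL) in HBSS, with compounds for 15 min, then 250 uM DTT for 30 min, room temperature, dark. Fluorescence 525/598 nm read; normalized to DMSO and 10 uM DA3003; Hill fit.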

Experiment [9] in a line: P-glycoprotein substrates identified in KB-3-1 adenocarcinoma cell line, qHTS therapeutic library screen (AID 1346986). Further: nearly all actives have a fitted effect of over 60% in size. The method, boiled down: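 Compounds were tested in dose-response against KB-3-1 and KB-8-5-11 cells at 37 degree C for 72 h, and viability was measured by luminescence. AC50 values came from curve fitting with class-based activity calls.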
The next experiment has as its system HACAT. The experiment is described as follows: qHTS assay to identify novel small-molecules to repurpose for Merkel cell carcinoma treatment (AID 1296009). Further: nearly all actives have a fitted effect of over 60% in size. Particulars: MCC and control cell lines, CellTiter-Glo viability, 72 h; at 44.8 µM (top of the series) unless noted. The method, boiled down: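 Cells were incubated with compound for 72 hr at 37 degree celsius before CellTiter-Glo addition. Luminescence was normalized with no-cell wells as full cytotoxicity and DMSO as baseline.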

Results filed as inconclusive are left out. Calls of active or inactive are those of the source. Unless noted, the call rests on the fitted dose curve; in most records, active means well fitted curve in the direction sought with a large enough effect; inconclusive means small, poorly fitted or top-dose-only effect, or another doubt; inactive means no such curve, though single readings can be large; an effect the other way counts as inactive or inconclusive.

Cytochrome P450 2D6 (Homo sapiens), sequence (P10635 whole entry, looked up): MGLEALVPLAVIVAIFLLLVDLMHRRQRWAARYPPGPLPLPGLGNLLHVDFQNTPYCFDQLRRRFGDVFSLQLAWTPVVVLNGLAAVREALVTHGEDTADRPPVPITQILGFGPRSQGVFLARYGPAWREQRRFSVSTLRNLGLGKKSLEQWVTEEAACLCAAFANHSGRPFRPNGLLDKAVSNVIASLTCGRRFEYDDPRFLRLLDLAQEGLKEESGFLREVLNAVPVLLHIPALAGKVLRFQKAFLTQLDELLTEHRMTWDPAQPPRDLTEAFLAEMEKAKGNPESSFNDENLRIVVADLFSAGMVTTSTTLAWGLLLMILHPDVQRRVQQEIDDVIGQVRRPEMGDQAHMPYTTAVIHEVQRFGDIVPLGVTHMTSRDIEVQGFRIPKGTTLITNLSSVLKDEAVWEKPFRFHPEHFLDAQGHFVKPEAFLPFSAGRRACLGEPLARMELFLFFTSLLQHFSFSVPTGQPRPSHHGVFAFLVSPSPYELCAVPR
Cytochrome P450 2C9 (Homo sapiens), sequence (P11712 whole entry, looked up): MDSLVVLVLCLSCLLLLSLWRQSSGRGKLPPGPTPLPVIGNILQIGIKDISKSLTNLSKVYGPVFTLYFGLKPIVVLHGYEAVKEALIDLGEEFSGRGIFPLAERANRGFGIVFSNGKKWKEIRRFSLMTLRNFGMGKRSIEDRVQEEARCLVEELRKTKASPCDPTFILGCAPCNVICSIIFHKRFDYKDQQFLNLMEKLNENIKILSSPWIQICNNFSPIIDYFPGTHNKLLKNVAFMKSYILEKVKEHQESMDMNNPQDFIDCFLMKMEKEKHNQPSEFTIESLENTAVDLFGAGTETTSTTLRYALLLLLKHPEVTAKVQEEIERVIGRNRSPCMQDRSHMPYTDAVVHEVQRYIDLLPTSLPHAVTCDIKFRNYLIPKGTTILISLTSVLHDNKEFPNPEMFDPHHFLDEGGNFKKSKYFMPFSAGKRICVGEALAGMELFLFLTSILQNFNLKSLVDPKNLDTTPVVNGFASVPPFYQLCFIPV
Nicotinamide N-methyltransferase (Homo sapiens), sequence (P40261 whole entry, looked up): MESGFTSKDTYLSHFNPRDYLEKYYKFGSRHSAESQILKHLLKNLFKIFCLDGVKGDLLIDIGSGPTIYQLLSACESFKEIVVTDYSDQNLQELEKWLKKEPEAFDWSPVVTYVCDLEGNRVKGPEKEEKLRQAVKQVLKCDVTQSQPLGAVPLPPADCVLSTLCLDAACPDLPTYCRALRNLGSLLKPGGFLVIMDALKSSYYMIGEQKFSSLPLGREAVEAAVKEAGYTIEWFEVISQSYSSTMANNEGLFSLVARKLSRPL

Regarding `COc1cc(N2CCN(C)CC2)ccc1N`, the Potency result (in experiment [1]; in experiment [2]; in [3]; in [4]; in the experiment with CAOV3; with HeLa) was “inactive” throughout. Besides, the Potency entry in the experiment with JEG-3 and in the experiment on SKOV3 was “inactive” in each case. Further, the activity change, negative = inhibition in [5] is -4.23%. Besides, the activity in experiment [6] was -3.44%. Moreover, the max response with KB-3-1 is -1.04% (inactive).
With `C[C@H]1O[C@@H](O[C@H]2CC[C@]3(C=O)C4CC[C@]5(C)[C@@H](C6=CC(=O)OC6)CC[C@]5(O)[C@@H]4CC[C@]3(O)C2)C[C@@H](O)[C@@H]1O` (stereo not given in full), the Potency in experiment [1] is 50.2 nM (active); in experiment [7], 31.7 nM (active); in the experiment on KB-3-1, 89.3 nM (active); in the experiment with CAOV3 it was 112 nM (active); in the experiment on HeLa it was 126 nM (active); with SKOV3, 112 nM (active). In addition, the Potency entry in [2] is “inactive”.
For the molecule `CC[C@@H]1C[C@H]2CC[C@H](O2)[C@H](C)C(=O)O[C@@H](C)C[C@@H]2CC[C@@H](O2)[C@@H](C)C(=O)O[C@H](CC)C[C@H]2CC[C@H](O2)[C@H](C)C(=O)O[C@@H](C)C[C@@H]2CC[C@@H](O2)[C@@H](C)C(=O)O1`, the Potency in experiment [1] was 1930 nM (active); in the experiment on KB-3-1, 38.5 nM (active); in the experiment with CAOV3, 398 nM (active); with HeLa, 794 nM (active). Besides, the Potency entry in the experiment with JEG-3 was “inactive”.
Turning to `OCc1nnc2n1-c1ccc(Cl)cc1C(c1ccccc1Cl)=NC2`, the Potency result (in [1]; in [2]; in experiment [7]; in experiment [8]; with CAOV3; with JEG-3) was “inactive” each time. In the experiment with SKOV3, the Potency entry is “inactive”. For the same molecule, the max response in the experiment with KB-3-1 is 8.98% (inactive).
In the case of `NC(=O)c1ncn2c1CN=C(c1ccccc1Br)c1cc(F)ccc1-2`, the Potency entry (in experiment [2]; in experiment [3]; in experiment [4]; in experiment [7]; in [8]; with CAOV3) was “inactive” throughout. For the same molecule, the Potency result in the experiment on JEG-3 and in the experiment on SKOV3 was “inactive” in each case. Further, in the experiment with KB-3-1, the max response was 5.47% (inactive).
On to `CO[C@H]1[C@H](O)[C@H](O[C@H]2CC[C@]3(C=O)C4CC[C@]5(C)[C@H](C6=CC(=O)OC6)CC[C@]5(O)C4CC[C@@H]3C2)O[C@@H](C)[C@@H]1O` (stereo not given in full), for which the Potency entry in experiment [2] is “inactive”. Further, the Potency is 39.9 nM (active) with KB-3-1, 100 nM (active) in the experiment on CAOV3 and 126 nM (active) in the experiment with HeLa.
For the molecule `C[C@@H]1[C@H](O)[C@@H](C)/C=C/C=C/CC/C=C/C=C/C=C/C=C/[C@H](O[C@H]2O[C@@H](C)[C@H](O)[C@@H](N)[C@H]2O)C[C@@H]2O[C@](O)(C[C@@H](O)[C@H](O)CC[C@@H](O)C[C@@H](O)C[C@@H](O)CC(=O)O[C@H]1C)C[C@H](O)[C@H]2C(=O)O`, the Potency result (in [9]; in [1]; in the experiment with CAOV3; in the experiment with JEG-3) was “inactive” throughout. Also, in experiment [2], the Potency was 8910 nM (active). Further, the outcome with KB-3-1 is “inactive”. Also, the outcome with HACAT is “inactive [at 17.4 µM]”.
In the case of `C=C1[C@@H](C)[C@H]2[C@H](Cc3ccccc3)NC(=O)[C@]23OC(=O)/C=C/C(=O)CCC[C@@H](C)C/C=C/[C@H]3[C@@H]1O`, the Potency is 5800 nM (active) in experiment [1]; 459 nM (active) in [7]; 5800 nM (active) in the experiment on KB-3-1; 12600 nM (active) in the experiment on CAOV3; 25100 nM (active) with SKOV3. Further, in the experiment with JEG-3, the Potency result is “inactive”.
Take `CC(=O)OC[C@]12C[C@H](O)C(C)=C[C@H]1O[C@@H]1[C@H](O)[C@@H](OC(C)=O)[C@@]2(C)[C@]12CO2`: the Potency in [1] is 14.3 nM (active); with KB-3-1, 32.1 nM (active); with HeLa, 178 nM (active); with JEG-3, 224 nM (active). For the same molecule, the Potency result in experiment [2] and in [8] was “inactive” in each case.
In the case of `COC1CC(O[C@H]2CC[C@@]3(C)C(CCC4C3CC[C@]3(C)[C@@H](C5=CC(=O)OC5)CC[C@]43O)C2)OC(C)C1O` (stereo not given in full), the Potency in experiment [1] is 100 nM (active); with KB-3-1 it was 159 nM (active); in the experiment with CAOV3, 178 nM (active); in the experiment on HeLa, 141 nM (active); with SKOV3 it was 126 nM (active). Further, the Potency result in experiment [2] and in experiment [8] was “inactive” each time.
